Screens: PubChem BioAssay, National Center for Advancing Translational Sciences (NCATS)
TGFb SMAD3 inh = TGF-b pathway inhibition. HepG2 CAGA-GFP TGF-b/SMAD3 reporter, GFP fluorescence, 18 h; TGF-beta stimulated, 500 pg/mL final. Potency, µM (series often up to 46.1 µM), most hits filed as inhibitors. 410,000 tested, 1.2% active; further: nearly all actives have a fitted effect of over 65% in size
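First, reporter cells (HEPG2 CAGA-GFP) rested 2 h at 37 degrees C. Next, compounds were pinned in and TGF-beta added to 500 pg/mL final. After 18 h, GFP was imaged per cell and summed per well.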
ATXN viability = cell viability loss in ATXN counter-screen | S2 cells (HEK-293 line with an ATXN2-luciferase reporter) viability, CellTiter-Fluor protease fluorescence, 24 h | Potency, µM (highest dose often 56.7 µM), most hits filed as cytotoxic | 400,000 tested, 0.49% active; further: nearly all actives have a fitted effect of over 40% in size
HT1080 IDH1KD tx = toxicity to HT-1080 IDH1 knockdown cells (counter line); HT-1080 IDH1 knockdown viability, ATP luminescence, 48 h; Potency, µM (top dose mostly 46.1 µM), actives largely listed as cytotoxic; 360,000 tested, 2% active
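After a 2 h attachment period, IDH1KD HT-1080 cells took pin-transferred compound for 48 h at 37 °C; ATP-based luminescence after 10 min room-temperature reagent incubation reported viability.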
ATXN2 expr inh = inhibitors of ATXN2 expression; 360,000 tested, 0.72% active; AID 1745845; HEK-293 ATXN2-luciferase reporter, luminescence, 24 h; Potency, µM (top dose mostly 57 µM), actives largely listed as inhibitors; further: nearly all actives have a fitted effect of over 55% in size
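ATXN2-luciferase reporter cells (luciferase flanked by upstream and downstream ATXN2 gene portions) were treated 24 h at 37 °C with compounds at up to 57 uM. SteadyGlo luminescence gave expression; GF-AFC fluorescence gave viability.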
HepG2 tox-1 = counter-screen for TGF-b inhibitors: cytotoxicity in HepG2 cells; 410,000 tested, 0.76% active; Potency, µM (doses to about 46.1 µM), hits mostly cytotoxic; AID 588856; HepG2 CAGA-GFP viability, ATP luminescence, 18 h
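CellTiter-Glo luminescence gave cytotoxicity after 18 hours at 37 degrees C. The cells were HepG2 CAGA-GFP in 1% FBS DMEM, stimulated with 500 pg/mL TGF-beta after compound addition. %Activity was normalised to no-cell wells (complete cell-killing) and DMSO (no toxicity), and curves were fitted and classified.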
HT1080-NT tox = kills 2HG-producing HT-1080-NT fibrosarcoma cells | HT-1080-NT fibrosarcoma viability, CellTiter-Glo ATP luminescence, 48 h | Potency, µM (top dose mostly 46.1 µM), hits mostly cytotoxic | 360,000 tested, 1.6% active;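 further: NT is the 2HG producing partner of a matched IDH1 knockdown line; nearly all actives have a fitted effect of over 55% in size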
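HT-1080-NT fibrosarcoma cells (2HG-overproducing), 750 cells/well in RPMI with 5% FBS, dosed after 2 h and incubated 48 h at 37C. CellTiter-Glo luminescence normalized to DMSO and no-cell wells; concentration-response curves fitted and classed.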
TGFb confirm = confirmation of TGF-b signaling inhibitors in HepG2 reporter cells; HepG2 CAGA-GFP TGF-b reporter, GFP fluorescence, 18 h; cells stimulated with TGF-beta, 500 pg/mL; shares compounds with TGFb SMAD3 inh; 1,600 tested, 63% active; Potency, µM (top dose mostly 46.1 µM), usual class: inhibitors; further: nearly all actives have a fitted effect of over 65% in size
HepG2 tox-2 = toxic to HepG2 cells in TGF-b counterscreen; HepG2 CAGA-GFP viability, ATP luminescence, 18 h; cells stimulated with TGF-beta, 500 pg/mL; Potency, µM (titrated, usually from 46.1 µM), actives largely listed as inhibitors; 1,600 tested, 27% active; shares compounds with TGFb SMAD3 inh; AID 720535; further: nearly all actives have a fitted effect of over 70% in size
CCL64 TGFb inh = orthogonal confirmation of TGF-b inhibitors in CCL64 cells; shares compounds with TGFb SMAD3 inh; CCL64 CAGA-GFP reporter, TGF-b stimulated, GFP fluorescence, 18 h; Potency, µM (series often up to 46.1 µM), actives largely listed as inhibitors; 1,600 tested, 41% active; AID 720536; further: nearly all actives have a fitted effect of over 65% in size
TGFb COP inh = blocks TGF-b signaling in HepG2 COP reporter | shares compounds with TGFb SMAD3 inh | HepG2 COP-GFP TGF-b reporter, GFP fluorescence, 18 h; cells stimulated by added recombinant TGF-beta | Potency, µM (doses to about 46.1 µM), usual class: inhibitors | 1,600 tested, 3% active | AID 720537; further: nearly all actives have a fitted effect of over 70% in size
A number is an active result; i = inactive; ? = inconclusive; nt = no result shown; [ ] = another dose, or the depositor's remark. Hits are enriched below; roughly 3.8% of the tested compounds scored in any of these assays. The call rests on the fitted dose curve; in most records, active means well fitted curve in the direction sought with a large enough effect; inconclusive means small, poorly fitted or top-dose-only effect, or another doubt; inactive means no such curve, though single readings can be large; an effect the other way counts as inactive or inconclusive.

SMILES | TGFb SMAD3 inh | ATXN viability | HT1080 IDH1KD tx | ATXN2 expr inh | HepG2 tox-1 | HT1080-NT tox | TGFb confirm | HepG2 tox-2 | CCL64 TGFb inh | TGFb COP inh
Cc1cc(OCCCC(=O)Nc2cccc(-n3cnnn3)c2)ccc1Cl | 13µM | ? | i | nt | i | i | ? | ? | i | i
O=Nc1c(O)n(Cc2ccc(Cl)cc2)c2ccccc12 | i | i | ? | i | i | ? | nt | nt | nt | nt
COc1cccc(CNc2nc(NCC3CC3)nc3ccsc23)c1 | ? | ? | nt | ? | i | nt | nt | nt | nt | nt
CCC(=O)OCC(=O)[C@@]1(OC(=O)CC)[C@H](C)C[C@@H]2[C@H]3CCC4=CC(=O)C=C[C@]4(C)[C@]3(Cl)[C@@H](O)C[C@@]21C | nt | i | nt | nt | nt | nt | nt | nt | nt | nt
Cc1onc(-c2c(F)cccc2Cl)c1C(=O)Nc1nccs1 | i | i | i | i | i | i | nt | nt | nt | nt
Cc1ccc(S(=O)(=O)Nc2cccc3cccnc23)c([N+](=O)[O-])c1 | 4.47µM | ? | 2.06µM | 10µM | i | ? | i | ? | ? | i
COc1ccc(S(=O)(=O)Nc2ccccc2)cc1 | i | i | i | i | i | i | nt | nt | nt | nt
COC(=O)c1cccc(C(=O)N2CCc3c(cnc(C)c3CNC(=O)c3ccsc3)C2)c1 | nt | i | nt | nt | nt | nt | nt | nt | nt | nt
COc1cccc(NC2=C(Cl)C(=O)OC2OC(=O)c2ccco2)c1 (stereo not drawn) | i | i | i | i | i | ? | nt | nt | nt | nt
Cn1nnnc1SCCCNCc1cc(Br)ccc1OCc1ccccc1 | ? | ? | nt | i | i | nt | nt | nt | nt | nt
COc1ccc(-c2nnc(SCC(=O)Nc3cccc(Cl)c3C)nc2-c2ccc(OC)cc2)cc1 | i | i | nt | i | i | nt | nt | nt | nt | nt
Cc1ccc(Nc2nc(NCc3cccs3)nc3ccsc23)c(C)c1 | 13µM | ? | ? | ? | i | ? | 6.5µM | ? | ? | i
CC12CN3CC(c4ccccc4)(CN(C1)C3c1ccc(Cl)cc1)C2=O (stereo not drawn) | i | i | nt | i | i | nt | nt | nt | nt | nt
O=C(Nc1c2c(nn1-c1ccc(Cl)cc1)CS(=O)(=O)C2)c1cccc(Cl)c1 | ? | i | nt | ? | i | nt | nt | nt | nt | nt
COc1cccc(CC2(CO)CCCN(C/C=C/c3ccccc3OC)C2)c1 (stereo not drawn) | i | i | i | nt | i | i | nt | nt | nt | nt
OC(CNCC(c1ccc(Cl)cc1Cl)c1c[nH]c2ccccc12)c1ccccc1 (stereo not drawn) | 7.1µM | ? | 7.3µM | ? | i | 21µM | ? | 16µM | ? | ?
COc1ccc(C)cc1N(C)C(=O)c1sc2nc3n(c(=O)c2c1C)CCCCC3 | i | nt | nt | nt | i | nt | nt | nt | nt | nt
Nc1c(C(=O)Nc2ccccc2Br)sc2nc(-c3cccs3)ccc12 | i | nt | nt | ? | i | nt | nt | nt | nt | nt
O=C(O)Cn1cnnn1 | nt | i | nt | i | nt | nt | nt | nt | nt | nt
CCN(c1ccccc1)S(=O)(=O)c1ccc(NC(=O)c2nc(S(C)(=O)=O)ncc2Cl)cc1 | 6.3µM | nt | 16µM | 13µM | 6.3µM | 18µM | 4.1µM | 5.2µM | 1.5µM | 6.5µM
CCc1nc(N)nc(N)c1-c1ccc(N(C)Cc2ccccc2)c([N+](=O)[O-])c1 | 0.71µM | ? | 0.65µM | 19µM | i | ? | ? | 0.29µM | 29µM | i
Cc1c(C(=O)OCC(C)C)[nH]c2c1C(=O)CC(c1ccco1)C2 (stereo not drawn) | ? | ? | 1.2µM | i | i | 1.5µM | 9.2µM | i | 8.2µM | i
